The list is not random: actives were taken first. Their share in the collection is about 6.5%.
Lassa entry inh – Lassa virus entry inhibition; Lassa virus pseudotype entry inhibition, cell reporter; Potency, µM (titrated, usually from 37.9 µM), for inactives: top-dose activity change, negative = inhibition, usual class: inhibitors; actives 1.2% (n = 300,000); calls by dose curve; tested in HEK293 cells; note: potency is the fitted concentration of half-maximal effect; nearly all actives have a fitted effect of over 50% in size
HCMV antiviral – blocks human cytomegalovirus replication. HFF cells, HCMV-luciferase reporter, 72 h; stronger effect = lower value. activity change, negative = inhibition, % at 57.5 µM. actives 4.5% (n = 410,000); in the data active = activity change below about -60%; inconclusive = no clear call, values can overlap the other calls; inactive = above about -39%
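Compounds were evaluated in HFFs infected with an HCMV luciferase reporter virus (MOI 1 PFU/cell). Luciferase in lysates collected 72 h post infection served as the replication measure.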
Vaccinia Venus – vaccinia inhibition (Venus reporter). Potency, µM (highest dose often 36.5 µM), for inactives: at the top dose activity change, negative = inhibition, most hits filed as inhibitors. Vaccinia virus Venus reporter expression, fluorescence. actives 0.46% (n = 330,000); calls by dose curve; tested in A549 cells; note: potency is the fitted concentration of half-maximal effect; nearly all actives have a fitted effect of over 30% in size
FMDV antiviral – foot and mouth disease virus antiviral activity; FMDV antiviral cell-based qHTS; Potency, µM (top dose mostly 57.9 µM), for the others: top-dose activity change, negative = inhibition, usual class: inhibitors; actives 1.2% (n = 410,000); AID 1159524; calls by dose curve; tested in HEK293T cells; note: read-out not given here; potency is the fitted concentration of half-maximal effect; nearly all actives have a fitted effect of over 45% in size
MARV entry inh – blocks Marburg virus binding to or entry into cells; Potency, µM (titrated, usually from 37.8 µM), inactives show at the highest dose activity change, negative = inhibition, most hits filed as inhibitors; Marburg virus pseudotyped entry inhibition, cell reporter; actives 1.8% (n = 300,000); calls by dose curve; tested in HEK293 cells; note: potency is the fitted concentration of half-maximal effect
Vaccinia mCherry – inhibitors of vaccinia virus infection (mCherry reporter signal); Vaccinia virus mCherry reporter infection, fluorescence; Potency, µM (doses to about 36.5 µM), for inactives: at the highest dose activity change, negative = inhibition, actives largely listed as inhibitors; actives 0.63% (n = 310,000); calls by dose curve; tested in A549 cells; note: potency is the fitted concentration of half-maximal effect; nearly all actives have a fitted effect of over 35% in size
* = called active by the depositor; i = inactive; ? = inconclusive; / = not tested or not shown; ! = repeats disagree; [ ] = another dose, or the depositor's remark. % is set by controls: 0 for no effect and ±100 for the full control effect.

SMILES	Lassa entry inh	HCMV antiviral	Vaccinia Venus	FMDV antiviral	MARV entry inh	Vaccinia mCherry
c1ccc(N2CCN(c3nc4cc5c(cc4s3)OCO5)CC2)cc1	5%	-20	-20%	7%	-22%	i
COC(=O)C1=C(C(=O)OC)[C@@H]2Nc3ccccc3[C@@]23C[C@@H](C(=O)OC)N(C(=O)N2CCNC2=O)C3=N1	/	/	/	/	8%[14.2 µM]	/
Cc1c(NS(=O)(=O)c2cccc(C(=O)NC(C)c3ccccc3)c2)c(=O)n(-c2ccccc2)n1C (stereo unspecified)	/	5	/	-12%	/	/
CCNC(=S)N1CCN(Cc2ccc3c(c2)OCO3)CC1	/	-22	/	15%	/	/
O=C1CSC(=S)N1c1cccc(Br)c1	?	-77*	9%	?	?	14%
NC12CC3CC(CC(C3)C1)C2	18%	-18	-11%	-7%	?	-6%[127 µM]
Cc1ccc2[nH]c3c(N4CCCCCC4)ncnc3c2c1	/	/	/	/	1%	/
O=C(Nc1cccc(C(F)(F)F)c1)NC1CCCCC1	4µM*	-29	?	20%	14%	/
O=S(=O)(c1ccc(SCc2c(F)cccc2Cl)nc1)N1CCCC1	/	-21	-13%	-22%	/	-4%
N#Cc1cccc(NC(=S)Nc2ccccc2)c1	3%	-68*	-7%	10%	?	-19%
CC(C)CC1(C)NC(=O)N(Cc2cc([N+](=O)[O-])cc3c2OCOC3)C1=O (stereo unspecified)	-4%	-22	-5%	-22%	0%	i
CN[C@H]1C[C@H]2c3cc(-c4ccccc4)ccc3CCN2C(=O)[C@H]1[C@H](C)O	/	-4	-22%	-9%	/	i
COCCNC(=O)C1(C)CCN(C(=O)c2cc(-c3cccs3)oc2C)C1 (stereo unspecified)	/	-21	/	/	/	/
O=C1c2cccc3c(O)ccc(c23)C(=O)N1c1ccc(Cl)cc1	?	-72*	399%	13µM*	16%[46.1 µM]	-20%
COc1ccc(N(C(=O)Nc2ccc(Cl)cc2)C2=NCCC2)cc1	6.5µM*	-12	-22%	/	-12%	-2%
CCCCc1c(-c2ccc(OC)c(OC)c2)ncn1CCc1ccccc1OC	/	-94*	-17%	?	/	?
COc1ccc(C2=NOC(c3nnc(-c4ccccc4)o3)C2)cc1 (stereo unspecified)	/	20	-9%	24%	/	i
Cc1ccc(CNC(=O)c2ccc(N3CCC4(CC3)CC(c3cccc(Br)c3)=NO4)c(NC(=O)c3c(Cl)cccc3Cl)c2)cc1	/	-3	-5%	-6%	/	-13%
CCOC(=O)c1ccc(NC(=O)Cn2ncc(Cl)c(Cl)c2=O)cc1	?	-100*	?	40µM*	3.2µM*	?
C=CC(=O)NCCCc1cc(C(C)(C)C)c(O)c(C(C)(C)C)c1	?	-96*	?	0%	-25%[46.1 µM]	?
FC(F)(F)c1ccccc1CN1CCC(Cc2ccccc2)CC1	-5%[46.1 µM]	-7	-11%	-16%	-4%[46.1 µM]	i
COc1ccc(OC)c(N(CC(=O)Nc2cccnc2)S(=O)(=O)c2ccc(OC)c(OC)c2)c1	-1%	-35	-8%	-22%	2.8µM*!	/
COCCN1C(=O)COCc2cc(-c3cnn(C)c3)ccc21	/	21	/	/	/	/
CSc1nc(C(=O)N2CCc3c(cnc(C)c3CNC(=O)c3ccc4c(c3)OCO4)C2)cs1	/	/	-3%	0%	/	-15%
O=C(OCCN1C(=O)c2cccc3c(N4CCOCC4)ccc(c23)C1=O)c1ccccc1Cl	?	?	-11%	?	7.1µM*	i
SMILES	Lassa entry inh	HCMV antiviral	Vaccinia Venus	FMDV antiviral	MARV entry inh	Vaccinia mCherry
CCC(C)NC(=O)CSc1nc2cc3c(cc2c(=O)n1CCCC(=O)NCc1ccc2c(c1)OCO2)OCO3 (stereo unspecified)	1%[46.1 µM]	-3	-4%	-9%	/	-1%
O=C(O)c1cccc(NCc2ccncc2)c1	/	-61*	/	/	1%	/
O=C(Cn1nc(CNc2ccc(Cl)cc2)[n+]2c1CCCCC2)c1ccc(Br)cc1	14%	15	2%	0%	-1%	-6%
Cc1ccc2nc(Cl)c3nnnn3c2c1	1%[46.1 µM]	/	-2%	13µM*	2%[46.1 µM]	i
CCCN1CCN(CCCNC(=O)c2cc3c(=O)n(CC)c4ccccc4c3s2)CC1	-22%[46.1 µM]	?	-16%	0%	?	-18%
CC(C)(C)NC(=O)c1cc(Cl)ccc1[N+](=O)[O-]	-1%	-10	-9%	-20%	-1%	-2%
Cc1ccc(OCC(=O)c2cc(C)n(Cc3cccs3)c2C)c([N+](=O)[O-])n1	?	-94*	?	18µM*	?	?
CCCCC(CC)CNC(=O)c1ccc2c(=O)n(CCOC)c(=O)[nH]c2c1 (stereo unspecified)	?	?	12%	?	2.8µM*	1%
FC(F)(F)c1ccc(Nc2cc3c(cn2)ncn3CC2CC2)cc1	/	7	/	/	/	/
CC(C)[C@@H]1Cc2c(C#N)c(N)sc(=S)c2CO1	/	/	/	/	1%	/
CC1(O)CCN2C(=O)CCc3cccc1c32 (stereo unspecified)	/	-61*	/	-18%	/	/
O=C(NCc1ccccc1CN1CCCC1)c1ccc(S(=O)(=O)Nc2ccccc2F)cc1	/	-75*	-25%	-7%	/	?
O=C([O-])c1ccccc1-[n+]1c(-c2ccccc2)cc(-c2ccccc2)cc1-c1ccccc1	/	?	-11%	?	/	i
CN1CCN(c2ccc(NC(=O)c3cc4ccccc4o3)cc2)CC1	/	97	/	47%	/	/
COc1cc2[nH]c(=O)n(Cc3ccc(C(=O)N4CCN(c5ccc(Cl)cc5)CC4)cc3)c(=O)c2cc1OC	-24%[46.1 µM]	-9	?	25µM*	?	?
CCN(C(=O)CSc1nnc(NCc2ccccc2)s1)C1CCS(=O)(=O)C1 (stereo unspecified)	5%	-74*	/	3%	12%	/
CSc1ccccc1NC(=S)NC1CCCC1	/	-13	/	30%	/	/
CCOC1=C2CN(S(=O)(=O)c3ccc(C)cc3)[C@H](c3cccc4ccccc34)C[C@H]2[C@H]2C(=O)N(c3ccccc3)C(=O)[C@H]2C1	/	5	-5%	-14%	/	46%
C=C1CCN([C@@H](CC(C)C)C(=O)N2CCCC2)S(=O)(=O)c2ccccc21	/	2	-10%	-17%	/	i
CN1CCC(OC(c2ccccc2)c2ccccc2)CC1	?	17	-9%	0%	?	i
COc1ccc(-c2[nH][nH]c(=O)c2NC(=O)c2ccccn2)cc1	/	-6	1%	-1%	/	4%
OCCCNc1ncnc2scc(-c3ccc(Cl)cc3)c12	-16%	-80*	-30%	?	?	?

Source: PubChem BioAssay
